Records with an inconclusive call do not appear. Where a call stands in place of a potency, no number is given. Active and inactive are the calls of the source. Calls follow the shape of the dose curve; as a rule, active = well fitted cell-killing curve with a large enough effect in the repeat runs; inconclusive = weak or mixed curves, or effect the other way; inactive = flat fitted curve, though single readings scatter.
Key:
[1] = cAMP Responsive Elements (CRE) small molecule antagonists, cell-based qHTS assay: qHTS cell viability counter screen (AID 2060913); also: nearly all actives have a fitted effect of over 40% in size
Procedure, shortened: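 HEK293T CRE-bla, 2,000 cells/well, 18 h preincubation; cpd in DMSO + NKH477 0.25 uM final, 3 h 37 C/5% CO2; LiveBLAzer 2 h RT, then CellTiter-Glo 30 min RT, luminescence.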

[2] = cAMP Responsive Elements (CRE) small molecule agonists, cell-based qHTS assay: qHTS cell viability counter screen (AID 2060914);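 also: viability read after 3 h of compound exposure; nearly all actives have a fitted effect of over 50% in size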
Procedure, shortened: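 CRE-bla HEK293T cells in 10% dialyzed FBS medium were exposed to compounds for 3 h at 37C after 18 h plating. CellTiter-Glo was then added in the same wells, and luminescence was read after 30 min at room temperature.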

| SMILES | Potency [1] | Potency [2] |
| --- | --- | --- |
| Fc1ccc(Oc2ccnc3cc(Cl)cc(Cl)c23)cc1 | inactive | inactive |
| N#CC1(N=NC2(C#N)CCCCC2)CCCCC1 | inactive | inactive |
| O=C(CCl)c1ccc(Cl)cc1Cl | inactive | inactive |
| Cc1ccc(N=C=O)cc1N=C=O | inactive | inactive |
| S=C=NCc1ccccc1 | inactive | inactive |
| COC(=O)c1ccc(CBr)cc1 | inactive | inactive |
| COc1ccc(N)cc1 | inactive | inactive |
| C[Si](Cn1cncn1)(c1ccc(F)cc1)c1ccc(F)cc1 | inactive | inactive |
| CCC(=O)c1ccc(Cl)cc1 | inactive | inactive |
| O=c1[nH]c2ccccc2o1 | inactive | inactive |
| S=C=S | inactive | inactive |
| Cc1ccc(N)cc1N | inactive | inactive |
| O=S(=O)(C(Cl)(Cl)Cl)C(Cl)(Cl)Cl | inactive | inactive |
| CC(=O)c1ccc(-c2ccccc2)cc1 | inactive | inactive |
| C=CCc1ccccc1O | inactive | inactive |
| CNC(=O)Oc1cccc(N=CN(C)C)c1 | inactive | inactive |
| CCCCCCCCc1ccc(O)cc1 | inactive | inactive |
| ClCc1ccccc1CCl | inactive | inactive |
| CC(C)(C1CCC(O)CC1)C1CCC(O)CC1 (stereo unspecified) | inactive | inactive |
| CCNCC | inactive | inactive |
| O=C(O)c1ccc2[nH]cc(CCCCN3CC=C(c4ccccc4)CC3)c2c1 | inactive | inactive |
| CN(C)CCc1c[nH]c2cccc(O)c12 | inactive | inactive |
| CN1C[C@@H](NS(=O)(=O)N(C)C)C[C@@H]2c3cccc4c3c(cn4C)C[C@H]21 | inactive | inactive |

— PubChem BioAssay (Tox21)
